Measured values: publication PMC7819943, “Rice protein-binding microarrays: a tool to detect cis-acting elements near promoter regions in rice”
In all, about 35,000 sequences were measured (“fluorescence intensity (a.u.)”: median about 10,000, highest 2% from about 52,000 on). What follows is part of a selection rich in the highest values, with near analogues and random picks from the rest.

Each sequence was assayed against T1, OsWOX13 (Oryza sativa, UniProt Q5QMM3 1-267) (assay: protein-binding microarray (RPBM); PBS, 2% BSA, 51.3 ng/ul salmon testes DNA, 50 uM zinc acetate, 200 nM TF, 25 C, 1 h; high values mean tight binding). Details: protein: recombinant; tags: N-terminal polyhistidine and DsRed monomer fusion (pET32a); label: CyDye5-dUTP incorporated in the synthesized complementary strand; 3' TTTTT single-stranded linker to array surface; dsDNA, one strand shown.
T1 sequence: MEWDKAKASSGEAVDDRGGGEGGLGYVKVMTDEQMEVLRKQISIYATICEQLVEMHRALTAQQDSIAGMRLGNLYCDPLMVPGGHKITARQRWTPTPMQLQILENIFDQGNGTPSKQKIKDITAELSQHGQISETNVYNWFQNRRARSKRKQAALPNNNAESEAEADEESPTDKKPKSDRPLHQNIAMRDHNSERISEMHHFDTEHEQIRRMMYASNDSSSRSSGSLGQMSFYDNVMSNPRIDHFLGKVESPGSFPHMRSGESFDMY
How it was run: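 The binding signal is fluorescence intensity per array feature (arbitrary units). Readings came from an Axon 4000B scanner after a washed, 2% BSA-blocked, double-stranded custom Agilent array had been incubated for 1 h at 25 °C with 200 nM protein and 50 µM zinc acetate. The protein was a Ni–NTA-purified transcription factor fused N-terminally to polyhistidine and DsRed, expressed in E. coli BL21-CodonPlus.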
“TTTCGTGATAATTTTGTGTGCAATCACAACAATTTGAAATCGGAGTCACCTAGTGCAG” was tested, and the binding signal was 6180 fluorescence intensity (a.u.).
“TCTTCTGATTGCTTTCACACAAGATCCAGCAAAATTAATTCGGAGTCACCTAGTGCAG” was tested, and the binding signal was 16900 fluorescence intensity (a.u.).
With “GTCTTGTTCATAATAGACTGGACTCTTTGATTCCTGTGTGCGGAGTCACCTAGTGCAG” the binding signal was 3330 fluorescence intensity (a.u.).
“ATCTGTCACATTAGACATAAATAAAATATTTGCGAAATGTCGGAGTCACCTAGTGCAG” was tested, and the binding signal was 3540 fluorescence intensity (a.u.).
In the case of “ATGTATATTAATTACTAGCCAAATGGTTAGCATGATTACTCGGAGTCACCTAGTGCAG”, the binding signal is reported as 10900 fluorescence intensity (a.u.).
“TTAATTTGTTGTGATTAACGTGGCATGCATGACACTAAAGCGGAGTCACCTAGTGCAG” was tested, and the binding signal was 26900 fluorescence intensity (a.u.).
In the case of “TCGCTTAATTAATTTGGATTTGGATGCGGATCCCTCGCCTCGGAGTCACCTAGTGCAG”, the binding signal is reported as 56000 fluorescence intensity (a.u.).
In the case of “AATTTACACTTAATTTGCTATTTGCTATACATGTTTTCTACGGAGTCACCTAGTGCAG”, the binding signal is reported as 10800 fluorescence intensity (a.u.).
“AGATGTTTGAATAATTGATACAATATCAGGAGCGAATATGCGGAGTCACCTAGTGCAG” was tested, and the binding signal was 4430 fluorescence intensity (a.u.).
With “CCTAATTGCACCATGATTTGATAATGTTGTGCTACAGTAACGGAGTCACCTAGTGCAG” the binding signal was 42600 fluorescence intensity (a.u.).
In the case of “ACAGATTAATTAGGCTTAATATATTCATATCGCAGTTTACCGGAGTCACCTAGTGCAG”, the binding signal is reported as 50500 fluorescence intensity (a.u.).
For “TTGATTGTGTGCAACTGACTTTGTCCCCGTTCTATAATATCGGAGTCACCTAGTGCAG”, the binding signal was 8250 fluorescence intensity (a.u.).
For “AATTCTGTGATTAGCGGGTGCTTTTCGAATGGATGGCATGCGGAGTCACCTAGTGCAG”, the binding signal was 29200 fluorescence intensity (a.u.).
“AATGTGTTAACTAATCAACTCGTCTCCCATCTCCTGCAAGCGGAGTCACCTAGTGCAG” was tested, and the binding signal was 5480 fluorescence intensity (a.u.).
“TGCTGATTGGTATGCATAGAGTATGTATGGAAACCTTGTGCGGAGTCACCTAGTGCAG” was tested, and the binding signal was 56600 fluorescence intensity (a.u.).
For “TACTGCTGGATTGAATTAATGGATCAAGACTGAATTTATCCGGAGTCACCTAGTGCAG”, the binding signal was 12100 fluorescence intensity (a.u.).
In the case of “TTTAATTGATTTTGTTTAGAATTTGAGGACATGATCCACGCGGAGTCACCTAGTGCAG”, the binding signal is reported as 62900 fluorescence intensity (a.u.).
“CATTGATAGATTGCAAAAGCTAGCTGTCTGGGAGATGGTGCGGAGTCACCTAGTGCAG” was tested, and the binding signal was 49500 fluorescence intensity (a.u.).
In the case of “GTTAATGATTAATTAGAGCATTTGTTGTCTCAACTATTGTCGGAGTCACCTAGTGCAG”, the binding signal is reported as 58600 fluorescence intensity (a.u.).
With “TTAAGTAATTAAGAGGTGATAGTTAATTTATGCATGCATGCGGAGTCACCTAGTGCAG” the binding signal was 30400 fluorescence intensity (a.u.).
With “CTTTGTAATTGGAGTCAATCAAATTGAATGATTTCCCTTTCGGAGTCACCTAGTGCAG” the binding signal was 58900 fluorescence intensity (a.u.).
With “GGTTCCACTATCAATCTTAGACAGTATAAACAGGTCAACACGGAGTCACCTAGTGCAG” the binding signal was 5380 fluorescence intensity (a.u.).
For “CCAGCTTAATTGAGCCTGATTAGCCGAATCCATAATTGTGCGGAGTCACCTAGTGCAG”, the binding signal was 63800 fluorescence intensity (a.u.).
“GTTAACGACCAAAATTGGTAGCATCGACACCTCCCTGGGCCGGAGTCACCTAGTGCAG” was tested, and the binding signal was 4240 fluorescence intensity (a.u.).
In the case of “CTCTTGATTGTATCCTTAGGCACTTTGTATATTCTCGAGTCGGAGTCACCTAGTGCAG”, the binding signal is reported as 31700 fluorescence intensity (a.u.).
“CTTGATTAGTAGTTGGTTGCTCTTCTTCTTGTTCTTGGTTCGGAGTCACCTAGTGCAG” was tested, and the binding signal was 64200 fluorescence intensity (a.u.).
“TTCTGCTGCACCTAATTAATTAAATTTCCCCGCTATAATTCGGAGTCACCTAGTGCAG” was tested, and the binding signal was 11300 fluorescence intensity (a.u.).
With “GGGGATAATTTTGTAGCTCGATGACAAGTTGATTTGGTGTCGGAGTCACCTAGTGCAG” the binding signal was 19200 fluorescence intensity (a.u.).
For “GGTCCTAATTGACAAATCCACAGAAGTAGTACTCCAGGAGCGGAGTCACCTAGTGCAG”, the binding signal was 53000 fluorescence intensity (a.u.).
In the case of “ACAATTTGATTGCTTCCTTTCAACATTGTGGTTGGTGATCCGGAGTCACCTAGTGCAG”, the binding signal is reported as 30500 fluorescence intensity (a.u.).
With “ATTTCTGATTGGTGAGATGGGTGATTCGGTAGGCCATTGGCGGAGTCACCTAGTGCAG” the binding signal was 40100 fluorescence intensity (a.u.).
In the case of “GATCTGATTGAGACATATCTGAAAATAATTTGCACGCAGACGGAGTCACCTAGTGCAG”, the binding signal is reported as 30600 fluorescence intensity (a.u.).
With “AATCCATGATTATCACATATTTACTGTAGAACTACATTGTCGGAGTCACCTAGTGCAG” the binding signal was 11200 fluorescence intensity (a.u.).
With “GTTTAGGACCTTTGATTTGTTGGTGACAGAACCCAAGGCGCGGAGTCACCTAGTGCAG” the binding signal was 6360 fluorescence intensity (a.u.).
In the case of “GGGACAATCAGGGATTGTATGGTTTGAAGCTGATTTTGGCCGGAGTCACCTAGTGCAG”, the binding signal is reported as 3320 fluorescence intensity (a.u.).
“TTTAATTAATCACGCGCTAATAGACTGCTCCGTTTTCCGTCGGAGTCACCTAGTGCAG” was tested, and the binding signal was 55800 fluorescence intensity (a.u.).
“GTTCGTTCGTTCGTTGATTGATTGTGTTGAATTAATTGAGCGGAGTCACCTAGTGCAG” was tested, and the binding signal was 27600 fluorescence intensity (a.u.).
“TCAAAGTGATTGGTGACACTCTACACAACACACAGTTGAACGGAGTCACCTAGTGCAG” was tested, and the binding signal was 28400 fluorescence intensity (a.u.).
In the case of “AATAGATAGATTGATACCACCACTTAACTATACTAATGCTCGGAGTCACCTAGTGCAG”, the binding signal is reported as 63700 fluorescence intensity (a.u.).
In the case of “TGATTTCATGATTGATAGCTACATATCTTAGTTTCACACCCGGAGTCACCTAGTGCAG”, the binding signal is reported as 40200 fluorescence intensity (a.u.).
“AGGACTAATAGATTTCCAAGATGATCGGGACTGACCGATCCGGAGTCACCTAGTGCAG” was tested, and the binding signal was 10600 fluorescence intensity (a.u.).
For “AACTAAAACACAGAAATTGATAGTCCAGCAAAACTAGCCCCGGAGTCACCTAGTGCAG”, the binding signal was 5180 fluorescence intensity (a.u.).
“TTGAAATTGGAGATGATGTGACTGAAAAGTTGTGTGTGTACGGAGTCACCTAGTGCAG” was tested, and the binding signal was 21000 fluorescence intensity (a.u.).
With “GGAGATTGACACGTTGGTCTACGTGCCTATGCGTGTGTTCCGGAGTCACCTAGTGCAG” the binding signal was 55600 fluorescence intensity (a.u.).
